The results in this text go back to PubChem BioAssay.

In general, inhibition refers to the change of the read-out against control, counted positive when it falls.

The nature of assay [1]: inhibitors of TNFa-induced NFkB p65 translocation, primary screen, imaging, HUVEC, MLSMR starter and 10KST1 sets (AID 438;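 active = inhibition above 20% together with a positive visual image hit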;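 note: compound added about 3h40 before a 20 min TNFalpha stimulation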;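 for inhibition: signal is the nuclear over cytoplasmic p65 intensity ratio per well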). To be noted: HUVEC TNFa-induced p65 nuclear translocation; cell count: measured here: nuclei count (cytotoxicity indicator), at 2.08 µM; inhibition: at 2 µM, stronger effect = higher value, 0% TNFa-plus-vehicle, 100% no-TNFa wells.
Assay [2] can be described thus: inhibitors of mutant huntingtin aggregation, primary screen, imaging, exon1htt(103Q)mCFP cells, high-content imaging (AID 483;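 active = visual image review flags a hit and inhibition of aggregation exceeds 20%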;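 note: compound exposure lasted 3 days before fixation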;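 for nuclei count: percent of the per-plate median nuclei count of sample wells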). To be noted: exon1htt(103Q)mCFP cell line, aggregate imaging, at 2 µM; inhibition of aggregation: stronger effect = higher value; nuclei count: measured here: cell count, toxicity.
The nature of assay [3]: inhibitors of E-selectin induction by TNFa, primary screen, imaging, HUVEC, immunofluorescence, MLSMR starter and 10KST1 sets (AID 487;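 active = visually confirmed hit in the image check and inhibition above 20%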;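 for inhibition: signal is fraction of cell area covered by stained E-selectin grains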;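 for nuclei count: 100% = median nuclei count of all wells on the same plate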). To be noted: HUVEC TNFalpha-induced E-selectin immunofluorescence imaging, at 2 µM; inhibition: stronger effect = higher value; nuclei count: measured here: cell number, toxicity.
Assay [4] is described as follows: DUSP6 inhibitors restoring Erk phosphorylation by chemical complementation, primary imaging in DUSP6-transfected HeLa (AID 609;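 active = compounds giving at least 50% inhibition in the cell-based MKP-3 phosphatase rescue imaging test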;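 for inhibition: phospho-Erk level distribution per well compared with pooled transfected vehicle control wells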). To be noted: HeLa MKP-3 transfected, phospho-Erk imaging KS statistic, at 10 µM, cells stimulated with TPA for 15 min.
Assay [5] has as its target Dual specificity protein phosphatase 6 (Homo sapiens) (UniProt Q16828). Described as above. To be noted: HeLa MKP-3 transfected, phospho-Erk imaging KS statistic; at 10 µM; stronger effect = higher value; cells stimulated with TPA for 15 min.
In assay [6] the target is Voltage-gated potassium channel subunit beta-2 (Rattus norvegicus) (UniProt P62483). The experiment in a line: KvBeta enzyme negative modulators, primary screen, biochemical, NADPH fluorescence (AID 622;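 active = fluorescence slope higher than the sample average by over 3 SD, cut at about -0.22 in these data, passing the limit was not always enough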;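 note: slope of raw intensity against log time taken from 70 to 1610 s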). To be noted: recombinant KvBeta, 4-cyanobenzaldehyde reduction, at 10 µM, stronger effect = higher value.
Assay [7] shares this target. The experiment in a line: KvBeta positive modulators, primary screen, biochemical, NADPH fluorescence (AID 623;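 active = NADPH fluorescence slope more negative than the mean of all samples by about 3 SD, 99.7% confidence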;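 note: fluorescence intensity change per second fitted from 20 to 320 s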). To be noted: Recombinant KvBeta, NADPH fluorescence decrease slope, 10 min; at 10 µM; stronger effect = lower value.
For assay [8], the target named is Alpha-2C adrenergic receptor (Homo sapiens) (UniProt P18825). Nature of the assay: modulators of alpha2C/GIRK thallium flux, primary screen, cell-based, HEK293 alpha2C/GIRK1/2 (AID 624;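 active = fluorescence slope after compound addition differing from the mean of all screened samples at 99.7% confidence, in either direction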;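 note: slope of fluorescence ratio to pre-addition baseline per second over 15 to 24 s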). To be noted: thallium flux BTC fluorescence, at 10 µM, actives lie on both sides.
The nature of assay [9]: inhibitors of larval lipid processing in zebrafish, primary screen, whole organism, PED6 fluorescence, gall bladder and intestine (AID 686;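 active = a full or partial loss of lipid-probe fluorescence in the fish gall bladder, intestine or both, judged by eye; inactive = no fluorescence loss, or compound toxic to the fish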;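 note: larvae 5 to 7 days old with five fish per well; signal comes from phospholipase A2 cleavage of quenched PED6 carried via bile; overnight exposure to compound and PED6 before scoring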). To be noted: Zebrafish larvae PED6 lipid processing, fluorescence scoring; screened at 20 µM (by protocol).
A short description of assay [10]: inhibitors of Chlamydomonas gravitaxis, primary screen, whole organism, Chlamydomonas reinhardtii, WT vs cilia-less mutant, absorbance, 96-well (AID 463189).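 Note: 0% = wild type cc124 cells in DMSO and 100% = ciliumless bld1 mutant cells.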 To be noted: OD600 absorbance, 2 days, at 10 µM, stronger effect = higher value.
Assay [11] in a line: inhibitors of Sendai virus-induced IRF3 signaling, primary screen, TLR/RLR signaling modifier project, cell-based, Sendai virus stimulus, luciferase, 10K MLSCN set (AID 602276;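 active = inhibition at or above 50% at 10 µM; inactive = inhibition below 50%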;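 note: firefly luciferase from ISG56 promoter only with Renilla not read in this screen; 0% = Sendai virus plus DMSO and 100% = medium plus DMSO without virus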). To be noted: HEK293 RL24 IRF3 luciferase reporter, at 10 µM, stronger effect = higher value. A general note: Reporter assays use an easily measured gene product as a stand-in for the process of interest.
Assay [12] is described as follows: inhibitors of poly I:C-induced TLR3 signaling, primary screen, cell-based, poly I:C stimulus, luciferase, 10K MLSCN set (AID 602277;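 active = inhibition of the reporter signal at or above 50%; inactive = inhibition below 50%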). To be noted: HEK293-TLR3 RL24 IRF3 luciferase reporter, at 10 µM, stronger effect = higher value.
The mark [13] stands for this setting: measured here: cell density z-score.
Setting [14] is: measured here: nuclear c-Myc green intensity z-score.
The mark [15] stands for this setting: measured here: nuclear pErk red intensity z-score, stronger effect = higher value.

Where “and” joins values, the source holds several entries; their conditions need not be identical. Identical values can stand only once. Calls of active or inactive are those of the source.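 Rule for the calls, unless noted: active = inhibition at or above 50% relative to wild type and mutant plate controls; inactive = inhibition below 50%.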

Chain of Dual specificity protein phosphatase 6 (Homo sapiens) (Q16828 whole entry, looked up): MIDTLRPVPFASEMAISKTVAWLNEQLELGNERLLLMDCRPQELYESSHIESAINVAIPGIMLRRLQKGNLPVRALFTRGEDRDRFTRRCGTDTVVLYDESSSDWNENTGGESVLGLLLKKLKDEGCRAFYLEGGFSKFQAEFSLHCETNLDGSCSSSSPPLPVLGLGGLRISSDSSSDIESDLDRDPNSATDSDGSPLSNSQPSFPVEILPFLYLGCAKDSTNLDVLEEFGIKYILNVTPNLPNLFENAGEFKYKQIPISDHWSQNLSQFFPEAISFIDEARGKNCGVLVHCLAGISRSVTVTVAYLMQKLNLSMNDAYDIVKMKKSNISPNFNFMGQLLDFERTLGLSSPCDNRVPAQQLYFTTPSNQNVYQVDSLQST
Chain of Voltage-gated potassium channel subunit beta-2 (Rattus norvegicus) (P62483 whole entry, looked up): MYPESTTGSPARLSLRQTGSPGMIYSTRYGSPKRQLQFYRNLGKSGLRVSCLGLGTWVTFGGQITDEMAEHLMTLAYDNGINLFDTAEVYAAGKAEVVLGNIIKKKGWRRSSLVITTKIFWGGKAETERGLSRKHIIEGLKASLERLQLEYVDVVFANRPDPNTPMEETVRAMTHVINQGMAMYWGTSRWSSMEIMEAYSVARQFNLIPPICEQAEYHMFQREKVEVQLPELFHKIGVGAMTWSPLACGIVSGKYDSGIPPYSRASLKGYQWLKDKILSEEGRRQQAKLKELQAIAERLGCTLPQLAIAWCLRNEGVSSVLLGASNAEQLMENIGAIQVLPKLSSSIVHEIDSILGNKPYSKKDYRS
Chain of Alpha-2C adrenergic receptor (Homo sapiens) (P18825 whole entry, looked up): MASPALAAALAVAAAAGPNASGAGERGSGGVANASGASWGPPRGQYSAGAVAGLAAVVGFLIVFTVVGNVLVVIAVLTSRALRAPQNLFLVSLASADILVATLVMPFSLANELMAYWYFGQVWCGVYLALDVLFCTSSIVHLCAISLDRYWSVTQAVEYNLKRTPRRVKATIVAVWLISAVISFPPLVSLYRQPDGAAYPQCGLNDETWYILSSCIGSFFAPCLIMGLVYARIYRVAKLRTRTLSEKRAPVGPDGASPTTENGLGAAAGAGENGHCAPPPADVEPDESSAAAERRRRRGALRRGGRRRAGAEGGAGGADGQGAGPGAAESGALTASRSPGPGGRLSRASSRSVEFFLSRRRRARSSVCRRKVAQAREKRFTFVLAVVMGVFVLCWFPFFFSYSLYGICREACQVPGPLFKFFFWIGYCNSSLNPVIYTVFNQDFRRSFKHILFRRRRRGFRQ

Turning to `CC1=C(c2ccc(Cl)cc2)[N+](=O)C(C)(C)N1[O-]`, the cell count in assay [1] was found to be 523. For the same compound, the inhibition in [1] was -5.6% (inactive); in assay [3], -69.5% (inactive); in assay [5], 6.04% (inactive); in [10], 21.6% (inactive); in [11], -0.683% (inactive); in assay [12], 15.7% (inactive). The inhibition of aggregation in [2] is 8.9% (inactive). The nuclei count turned out to be 94.8% in [2] and 124% in assay [3]. Moreover, the values for the z-score in [4] (setting [13]), in [4] (setting [14]) and in assay [4] (setting [15]) were 0.834, -1.84 and 0.735, respectively. For the same compound, in assay [6], the fluorescence slope is -0.408 (inactive). Also, the NADPH fluorescence slope in assay [7] was -7.3e-06 (inactive). Further, the slope in assay [8] is 0.00633 (inactive). For the same compound, the result in assay [9] was inactive.

With `CC(CN1c2ccccc2Sc2ccccc21)N(C)C` (configuration not stated), the cell count in assay [1] was 546. The inhibition was 2.6% (inactive) in [1]; -48.8% (inactive) in [3]; -0.828% (inactive) in assay [5]; 91.5% (active) and 139% (active) in assay [10]; 5.11% (inactive) in assay [11]; 31% (inactive) in [12]. The inhibition of aggregation in [2] is 6.8% (inactive). The nuclei count in assay [2] was found to be 100%; in assay [3], 109%. The z-score in assay [4] (setting [13]) is 2; in assay [4] (setting [14]) it was -0.736; in assay [4] (setting [15]) it was 0.272. For the same compound, the fluorescence slope in assay [6] was -0.478 (inactive). For the same compound, in [7], the NADPH fluorescence slope was -1.7e-05 (inactive). Moreover, the slope in assay [8] was 0.0061 (inactive). Also, the outcome in assay [9] was inactive.

Take `OCCN(CCO)c1nc(N2CCCCC2)c2nc(N(CCO)CCO)nc(N3CCCCC3)c2n1`: in assay [1], the cell count was 547. For the same compound, the inhibition was -6.1% (inactive) in assay [1]; -59.7% (inactive) in assay [3]; -0.493% (inactive) in [5]; 1.16% (inactive) and 19.1% (inactive) in assay [10]; 10.6% (inactive) in assay [11]; -14.4% (inactive) in assay [12]. Moreover, the inhibition of aggregation in assay [2] was -4% (inactive). In addition, the nuclei count in [2] stood at 110%; in assay [3] it was 134%. Also, the z-score amounted to 0.412 in assay [4] (setting [13]), 0.0897 in [4] (setting [14]) and 0.61 in assay [4] (setting [15]). Moreover, the fluorescence slope in assay [6] is -0.056 (active). In addition, in assay [7], the NADPH fluorescence slope is -1.2e-07 (inactive). The slope in assay [8] was 0 (inactive). For the same compound, the compound was classed as inactive in assay [9].

For the compound `CC(=O)OCC(=O)[C@@]12OC(C)(C)O[C@@H]1C[C@H]1[C@@H]3C[C@H](F)C4=CC(=O)C=C[C@]4(C)[C@@]3(F)[C@@H](O)C[C@@]12C`, the cell count in assay [1] is 518. Besides, the inhibition in assay [1] is -0.9% (inactive); in [3] it was -73.2% (inactive); in [5] it was -2.46% (inactive); in assay [10] it was -12.6% (inactive); in assay [11], 5.9% (inactive); in assay [12], 40.3% (inactive). In addition, the inhibition of aggregation in assay [2] is 2% (inactive). Further, the nuclei count in assay [2] amounted to 53.2%; in assay [3], 104%. Further, the z-score was -0.49 in assay [4] (setting [13]), -0.238 in assay [4] (setting [14]) and -0.0296 in assay [4] (setting [15]). For the same compound, the fluorescence slope in assay [6] was -0.449 (inactive). Further, the NADPH fluorescence slope in assay [7] is -7.8e-05 (inactive). Also, the slope in [8] was 0.00478 (inactive). The result in [9] was inactive.

Regarding `CCN(CC)CCCC1(CN)OCCc2ccccc21` (configuration not stated), the cell count in assay [1] turned out to be 475. In addition, the inhibition in [1] was -12.9% (inactive); in [3] it was -55.8% (inactive); in assay [5], 17% (inactive); in [10] it was 24.5% (inactive); in assay [11], 5.61% (inactive); in [12] it was 50.5% (active). Also, the inhibition of aggregation in [2] is -31.3% (inactive). The nuclei count was 86.5% in assay [2] and 104% in assay [3]. Also, the z-score in assay [4] (setting [13]) is 1.04; in [4] (setting [14]), 0.0892; in [4] (setting [15]), -0.524. In addition, the fluorescence slope in assay [6] was -0.378 (inactive). In assay [7], the NADPH fluorescence slope is -6.2e-06 (inactive). Besides, the slope in assay [8] is 0.00288 (inactive). Moreover, the compound was classed as inactive in assay [9].

Take `c1ccc(CN(CC2=NCCN2)c2ccccc2)cc1`: the cell count in [1] was 455 and 493. In addition, the inhibition in assay [1] was 0% (inactive) and 19.7% (inactive); in assay [3] it was -8.6% (inactive) and -65.1% (inactive); in assay [5] it was 8% (inactive) and 13.3% (inactive); in assay [10], -11.5% (inactive) and 25.6% (inactive); in [11] it was -7.89% (inactive) and 7.92% (inactive); in assay [12], 0.563% (inactive) and 36.8% (inactive). Further, the inhibition of aggregation in assay [2] was 9.9% (inactive) and 6.3% (inactive). The nuclei count in [2] is 97.2% and 85%; in assay [3], 98.7% and 128%. Also, the z-score is 0.164 and -0.173 in assay [4] (setting [13]); 0.692 and 0.37 in assay [4] (setting [14]); -0.518 and 0.488 in [4] (setting [15]). Also, the fluorescence slope in assay [6] was -0.512 (inactive) and -0.523 (inactive). Further, the NADPH fluorescence slope in assay [7] is -3e-05 (inactive) and -2.5e-05 (inactive). Further, the slope in [8] is 0.00381 (inactive) and 0.00497 (inactive). Besides, the compound was classed as inactive in assay [9].
